# HttQ103 aggreg – qHTS Multiplex Assay to Identify Dual Action Probes in a Cell Model of Huntington: Aggregate Formation (GFP) | PC12 HttQ103-GFP aggregates, Acumen cytometry, 40 h | AID 1688, 2009 | 1.1% of 220,000 active | Potency, µM (titrated, usually from 46.1 µM), for the others: top-dose activity change, negative = inhibition, hits mostly inhibitors; also: % is scaled to controls: 0 for no effect and ±100 for the full control effect; nearly all actives have a fitted effect of over 60% in size
#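 Inducible Q103 Huntingtin exon 1–GFP PC12 line, 1500 cells/well in phenol red free DMEM with 5% equine and 5% calf serum. Tebufenozide 100 nM induced expression; compounds titrated; aggregates quantified by cytometry.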
# ATXN2 expr inh – Primary qHTS for Inhibitors of ATXN expression; HEK-293 ATXN2-luciferase reporter, luminescence, 24 h; Potency, µM (series often up to 57 µM), for inactives: at the highest dose activity change, negative = inhibition, usual class: inhibitors; 0.72% of 360,000 active; AID 1745845, 2022; also: % is scaled to controls: 0 for no effect and ±100 for the full control effect; nearly all actives have a fitted effect of over 55% in size
#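 ATXN2-luciferase reporter cells (luciferase flanked by upstream and downstream ATXN2 gene portions) were treated 24 h at 37 °C with compounds at up to 57 uM. SteadyGlo luminescence gave expression; GF-AFC fluorescence gave viability.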
# S2 tox – Viability Counterscreen for Primary qHTS for Inhibitors of ATXN expression; AID 651635, 2014; Potency, µM (series often up to 56.7 µM), most hits filed as cytotoxic; S2 cells (HEK-293 line with an ATXN2-luciferase reporter) viability, CellTiter-Fluor protease fluorescence, 24 h; 0.49% of 400,000 active; also: nearly all actives have a fitted effect of over 40% in size
# HTT ATP protect – qHTS Multiplex Assay to Identify Dual Action Probes in a Cell Model of Huntington: Cytoprotection (ATP); 0.14% of 230,000 active; PC12 HTT-Q103 induced, cytoprotection, ATP luminescence, 40 h; Potency, µM (highest dose often 56.4 µM), for the others: cytoprotection (ATP increase), usual class: activators; also: % of control where 0% means no effect; nearly all actives have a fitted effect of over 45% in size
#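 PC12 cells with ecdysone-inducible HTT exon 1 Q103-GFP, induced with 100 nM tebufenozide and co-treated with library compounds in a dose series (1536-well, 1500 cells/well). Cytoprotection read as ATP content by ATPlite luminescence.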
# TGFb SMAD3 inh – qHTS for Inhibitors of TGF-b; 1.2% of 410,000 active; Potency, µM (titrated, usually from 46.1 µM), for the others: top-dose activity, negative = inhibition, hits mostly inhibitors; HepG2 CAGA-GFP TGF-b/SMAD3 reporter, GFP fluorescence, 18 h; TGF-beta stimulated, 500 pg/mL final; also: % is scaled to controls: 0 for no effect and ±100 for the full control effect; nearly all actives have a fitted effect of over 65% in size
#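 Smad-responsive CAGA-GFP expression was quantified in HEPG2 cells exposed to compounds and 500 pg/mL final TGF-beta for 18 h at 37 degrees C; unstimulated wells defined full inhibition.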
# HepG2 viability – qHTS for Inhibitors of TGF-b: Cytotox Counterscreen; 0.76% of 410,000 active; Potency, µM (highest dose often 46.1 µM), without a hit: at the top dose activity change, negative = cytotoxicity, actives largely listed as cytotoxic; HepG2 CAGA-GFP viability, ATP luminescence, 18 h
#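 CellTiter-Glo luminescence gave cytotoxicity after 18 hours at 37 degrees C. The cells were HepG2 CAGA-GFP in 1% FBS DMEM, stimulated with 500 pg/mL TGF-beta after compound addition. %Activity was normalised to no-cell wells (complete cell-killing) and DMSO (no toxicity), and curves were fitted and classified.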
# * hit, by the source's call; i = inactive; ? = inconclusive; nt = no result given; [ ] = another dose, or the depositor's remark. A selection: hits, their analogues and other compounds. The true share with any hit is near 2.8%. Calls follow the shape of the dose curve; as a rule, active = well fitted curve in the direction sought with a large enough effect; inconclusive = small, poorly fitted or top-dose-only effect, or another doubt; inactive = no such curve, though single readings can be large; an effect the other way counts as inactive or inconclusive. Potency is read from the fitted curve at half-maximal effect.
SMILES,HttQ103 aggreg,ATXN2 expr inh,S2 tox,HTT ATP protect,TGFb SMAD3 inh,HepG2 viability
OC(C[n+]1c(Cl)ccc2ccccc21)c1ccccc1 (stereo not drawn),nt,nt,nt,nt,-3.2%,3.1%
COc1ccc(NC(=O)c2cccc([N+](=O)[O-])c2)cc1,-12.3%,-4.0%[11.3 µM],i,-76.1%,-5.8%,0.0%
O=C(Nc1c(Cl)cc([N+](=O)[O-])cc1Cl)c1cc(Cl)ccc1O,nt,nt,nt,nt,1.26µM*,-62.5%
CCCc1cnc(NCCNCC(O)COc2ccc(Cl)c(Cl)c2)nc1 (stereo not drawn),-26.1%[9.22 µM],?,?,-91.2%[10 µM],?,20µM*
Clc1ccc(/C=C/c2nc3ccccc3[nH]2)cc1,-8.4%,?,?,-88.7%,0.0%,11.2µM*
O=Cc1ccc(O)c2ncccc12,-36.1%[9.22 µM],3.55µM*,nt,-44.2%[10 µM],3.98µM*,4.47µM*
CC1(C)CCC(c2ccc(Cl)cc2)=C(CN2CCN(c3ccc(C(=O)NS(=O)(=O)c4ccc(N[C@H](CCN5CCOCC5)CSc5ccccc5)c(S(=O)(=O)C(F)(F)F)c4)cc3)CC2)C1,nt,?,nt,nt,?,5.62µM*
Cc1cc2c(c(-c3cnccn3)c1)OC(CNC(=O)c1cc(C(C)C)[nH]n1)C2 (stereo not drawn),nt,nt,i,nt,nt,nt
CCC(=O)NCCCCCCNC(=O)CC,5.7%[9.22 µM],9.0%,i,8.4%,6.5%,2.9%
O=C(COCCOCCOCC(=O)Nc1c(I)cc(I)c(C(=O)O)c1I)Nc1c(I)cc(I)c(C(=O)O)c1I,nt,11.5%,i,nt,nt,nt
Cc1ccccc1Nc1cc2ccccc2c(=O)[nH]1,26.8%,-4.7%,?,-5.3%[10 µM],4.47µM*,11.2µM*
COc1ccc2cc([S+]([O-])Cc3ncc(C)c(OC)c3C)nc2c1,nt,20.6%,nt,nt,nt,nt
COc1ccc(Nc2cc(=O)n(C3CCCCC3)c(=O)[nH]2)c(OC)c1,-9.6%,-11.0%,i,3.6%,-15.0%,5.7%
CCN1CCN(c2ccc(NC(=O)c3ccc([N+](=O)[O-])o3)cc2Cl)CC1,12.6µM*,-11.3%,?,-101.4%,?,-6.1%
CO[C@@H]1c2cc(F)ccc2/C(=C\CCOC(=O)C/C=C/c2ccccc2)[C@H]1C,nt,nt,nt,-46.5%,nt,nt
C(=C1c2ccccc2Oc2ccccc21)c1ccccc1,nt,nt,nt,nt,-0.1%,0.0%
CC(=O)C1(O)Cc2c(O)c3c(c(O)c2C(OC2CC(N)C(O)C(C)O2)C1)C(=O)c1c(O)cccc1C3=O (stereo not drawn),1µM*,nt,nt,-23.6%,1.58µM*,-104.8%
O=S(=O)(O)c1ccc(N=Nc2ccccc2)cc1,19.4%[9.22 µM],2.6%,i,-2.7%[10 µM],-8.5%,-20.0%
CC(C)Nc1ccc(Nc2ccnc3cc4ccccc4cc23)cc1,-9.8%[9.22 µM],?,nt,-35.7%[10 µM],?,11.2µM*
CN1C[C@@H](C(=O)N[C@]2(C)O[C@]3(O)[C@H]4CCCN4C(=O)[C@H](Cc4ccccc4)N3C2=O)C[C@H]2c3cccc4[nH]cc(c34)C[C@@H]21,nt,nt,nt,-19.3%[1.9 µM],nt,nt
Cc1ccc(CNc2ncnc3ccc(-c4ccoc4C)cc23)o1,nt,-28.4%,i,nt,15.8µM*,-53.6%
Cc1ccc(C2CC(=O)Oc3ccc(C(C)(C)C)cc32)cc1 (stereo not drawn),nt,nt,nt,28.2µM*,nt,nt
CN(C)/C=N/c1nc2c(ncn2C2CC(O)C(CO)O2)c(=O)[nH]1 (stereo not drawn),nt,nt,nt,nt,-2.4%,5.5%
CCc1cccc(NC(=O)c2cc3c(s2)-c2ccccc2OC3)c1,nt,4.1%,i,nt,?,-21.6%
CCCCCCCCn1c(=O)c(C(=O)OC)c(N)c2ccccc21,-5.7%[9.22 µM],-32.7%,?,4.0%[10 µM],15.8µM*,-66.4%
SMILES,HttQ103 aggreg,ATXN2 expr inh,S2 tox,HTT ATP protect,TGFb SMAD3 inh,HepG2 viability
Cc1ccc2nc(-c3ccc(Cl)cc3)c(Cc3cccc(Cl)c3)n2c1,nt,?,28.2µM*,nt,nt,nt
CCOc1ccc(C(=O)NCCc2ccc3c(c2)OCCO3)cc1,5.01µM*,-7.8%,?,nt,-0.4%,-0.3%
O=C(C[N+]1(CC(O)c2ccccc2)CCCCC1)c1ccccc1 (stereo not drawn),nt,nt,nt,nt,17.1%,22.7%
CCCCCCCn1c(=O)c(C(=O)OC)c(N)c2ccccc21,2.6%[9.22 µM],?,?,25.8%[10 µM],12.6µM*,-12.5%
COc1ccc(C2C(C#N)=C(N)Oc3cc(O)ccc32)cc1 (stereo not drawn),nt,4.4%,i,nt,6.0%,-21.9%
C[C@@H](c1ccccc1)N1C[C@H](COCc2ccccc2)Oc2cc(N3CC[C@H](N(C)C)C3)ccc2S1(=O)=O,nt,?,15.8µM*,nt,nt,nt
COc1ccc(C)cc1Nc1n[n+](-c2ccccc2)c(-c2cc(OC)c(OC)cc2Br)s1,nt,?,22.4µM*,nt,?,-22.0%
O=S(=O)(Nc1ccc(Br)cc1)c1cccc2cccnc12,nt,-6.2%,i,nt,0.0%,-21.4%
CCc1c(C)nc2ncnn2c1NCCc1ccccc1,10µM*,-7.8%,?,-37.2%,-13.9%,-12.9%
Cc1ccc(C(=O)Nc2ccc(C(F)(F)F)n(C)c2=O)cc1,18.5%,42.1%,i,-42.7%,?,1.1%
OC(CN1CCNCC1)Cn1c2ccc(Br)cc2c2cc(Br)ccc21 (stereo not drawn),nt,nt,nt,-62.5%,nt,nt
Oc1cccc(C(Nc2ccccn2)c2ccc3cccnc3c2O)c1Cl (stereo not drawn),nt,8.91µM*,?,nt,?,-48.9%
CC12C=CC(=O)C=C1CCC1C2=CCC2(C)C1CC[C@@H]2C(=O)CN1CCN(c2cc(N3CCCC3)nc(N3CCCC3)n2)CC1 (stereo partly drawn),nt,nt,nt,-9.1%,nt,nt
NC(=O)NOCc1ccc(Cl)cc1Cl,2.8%,-20.0%,i,-26.8%,14.3%,1.6%
CC(C)(C)c1ccccc1OCCOCCNCc1ccccc1,17.8µM*,-35.1%,?,21.4%[10 µM],25.1µM*,-64.7%
